In PubChem BioAssay AID1159580 (chemical genetic matrix, 2015):
Hit rate of the full screen: of about 5,500 compounds, about 2,000 (36%) were called active. Inconclusive results (about 18%) are left out. Rule as the data show it: active = normalized growth mostly below about 0.91 (no sharp cut-off); inconclusive = no clear call, values can overlap the other calls; inactive = mostly above about 0.92. The list shows a part of the results.

Assay: chemical genetic growth profiling, strain panel (AID 1159580);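 also: tested at 20 µM; growth read once vehicle control cultures reached saturation at 30 °C; 1 = growth at the plate median or of vehicle wells; lower values mean less growth of the strain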
Conditions: growth OD

Measured: normalized growth

Nc1ccc(C(=O)O)cc1
inactive: S. cerevisiae deletion strains, locus YJR066W, strain TOR1, stronger effect = lower value 0.968 | S. cerevisiae deletion strains, locus YJR075W, strain HOC1, stronger effect = lower value 1.01 | S. cerevisiae deletion strains, locus YKL009W, strain mrt4, stronger effect = lower value 1.02 | S. cerevisiae deletion strains, locus YKL068W, stronger effect = lower value 0.993 | S. cerevisiae deletion strains, locus YKL085W, strain MDH1 (second series), stronger effect = lower value 0.998 | S. cerevisiae deletion strains, locus YKL085W, strain MDH1, stronger effect = lower value 0.998 | S. cerevisiae deletion strains, locus YKL160W, strain elf1, stronger effect = lower value 1.03 | S. cerevisiae deletion strains, locus YKL190W, strain CNB1, stronger effect = lower value 0.996 | S. cerevisiae deletion strains, locus YKR001C, strain vps1, stronger effect = lower value 1.01 | S. cerevisiae deletion strains, locus YKR026C, strain gcn3, stronger effect = lower value 1.04 | S. cerevisiae deletion strains, locus YKR091W, strain srl3, stronger effect = lower value 1.02 | S. cerevisiae deletion strains, locus YLL001W, strain dnm1, stronger effect = lower value 1.03 | S. cerevisiae deletion strains, locus YLL026W, stronger effect = lower value 1.04 | S. cerevisiae deletion strains, locus YLL041C, strain sdh2, stronger effect = lower value 1.02 | S. cerevisiae deletion strains, locus YLR027C, strain aat2, stronger effect = lower value 1.02 | S. cerevisiae deletion strains, locus YLR039C, strain RIC1, stronger effect = lower value 0.996 | S. cerevisiae deletion strains, locus YLR058C, strain SHM2, stronger effect = lower value 1.01 | S. cerevisiae deletion strains, locus YLR102C, strain apc9, stronger effect = lower value 1.01 | S. cerevisiae deletion strains, locus YLR113W, strain HOG1, stronger effect = lower value 1.01 | S. cerevisiae deletion strains, locus YLR221C, strain rsa3, stronger effect = lower value 1.02 | S. cerevisiae deletion strains, locus YLR258W, strain gsy2, stronger effect = lower value 1.01 | S. cerevisiae deletion strains, locus YLR262C, strain YPT6 (second series), stronger effect = lower value 1.02 | S. cerevisiae deletion strains, locus YLR262C, strain YPT6, stronger effect = lower value 1.07 | S. cerevisiae deletion strains, locus YLR268W, strain sec22, stronger effect = lower value 1.02 | S. cerevisiae deletion strains, locus YLR320W, strain mms22, stronger effect = lower value 1.01 | S. cerevisiae deletion strains, locus YLR330W, strain CHS5, stronger effect = lower value 1.01 | S. cerevisiae deletion strains, locus YLR342W, strain FKS1 (second series), stronger effect = lower value 1.02 | S. cerevisiae deletion strains, locus YLR342W, strain FKS1, stronger effect = lower value 1.05 | S. cerevisiae deletion strains, locus YLR357W, strain rsc2, stronger effect = lower value 1.03 | S. cerevisiae deletion strains, locus YLR370C, strain arc18, stronger effect = lower value 1.02 | S. cerevisiae deletion strains, locus YLR371W, strain rom2, stronger effect = lower value 1.01 | S. cerevisiae deletion strains, locus YLR384C, strain iki3, stronger effect = lower value 1.01 | S. cerevisiae deletion strains, locus YLR418C, strain cdc73, stronger effect = lower value 1.03 | S. cerevisiae deletion strains, locus YML016C, strain PPZ1, stronger effect = lower value 1.01 | S. cerevisiae deletion strains, locus YML032C, strain rad52, stronger effect = lower value 1.01 | S. cerevisiae deletion strains, locus YML120C, strain ndi1, stronger effect = lower value 1.04 | S. cerevisiae deletion strains, locus YML124C, strain tub3, stronger effect = lower value 1.01 | S. cerevisiae deletion strains, locus YMR058W, strain fet3, stronger effect = lower value 1.04 | S. cerevisiae deletion strains, locus YMR078C, strain ctf18, stronger effect = lower value 1.02 | S. cerevisiae deletion strains, locus YMR125W, strain sto1, stronger effect = lower value 1.01 | S. cerevisiae deletion strains, locus YMR129W, stronger effect = lower value 1.03 | S. cerevisiae deletion strains, locus YMR205C, strain PFK2, stronger effect = lower value 1.03 | S. cerevisiae deletion strains, locus YMR223W, strain ubp8, stronger effect = lower value 1.01 | S. cerevisiae deletion strains, locus YMR231W, strain pep5, stronger effect = lower value 1.02 | S. cerevisiae deletion strains, locus YMR263W, strain SAP30, stronger effect = lower value 1 | S. cerevisiae deletion strains, locus YMR307W, strain GAS1, stronger effect = lower value 1.05 | S. cerevisiae deletion strains, locus YNL067W, strain RPL9B, stronger effect = lower value 1 | S. cerevisiae deletion strains, locus YNL071W, strain lat1, stronger effect = lower value 1.01 | S. cerevisiae deletion strains, locus YNL183C, strain NPR1, stronger effect = lower value 0.953 | S. cerevisiae deletion strains, locus YNL209W, strain ssb2, stronger effect = lower value 1.02 | S. cerevisiae deletion strains, locus YNL233W, strain BNI4, stronger effect = lower value 1.01 | S. cerevisiae deletion strains, locus YNL248C, strain rpa49, stronger effect = lower value 1.05 | S. cerevisiae deletion strains, locus YNL250W, strain rad50, stronger effect = lower value 1.01 | S. cerevisiae deletion strains, locus YNL271C, strain bni1, stronger effect = lower value 1.03 | S. cerevisiae deletion strains, locus YNL298W, strain CLA4, stronger effect = lower value 1.01 | S. cerevisiae deletion strains, locus YNL307C, strain MCK1, stronger effect = lower value 1.01 | S. cerevisiae deletion strains, locus YNL322C, strain KRE1 (second series), stronger effect = lower value 1.01 | S. cerevisiae deletion strains, locus YNR049C, strain mso1, stronger effect = lower value 1.02 | S. cerevisiae deletion strains, locus YNR052C, strain pop2, stronger effect = lower value 1 | S. cerevisiae deletion strains, locus YOL006C, strain TOP1, stronger effect = lower value 1.06 | S. cerevisiae deletion strains, locus YOL012C, strain htz1 2.07 | S. cerevisiae deletion strains, locus YOL147C, strain pex11, stronger effect = lower value 1.01 | S. cerevisiae deletion strains, locus YOR001W, strain rrp6, stronger effect = lower value 1.05 | S. cerevisiae deletion strains, locus YOR061W, strain CKA2, stronger effect = lower value 1.01 | S. cerevisiae deletion strains, locus YOR069W, strain VPS5, stronger effect = lower value 1.01 | S. cerevisiae deletion strains, locus YOR070C, strain gyp1, stronger effect = lower value 1.01 | S. cerevisiae deletion strains, locus YOR080W, strain dia2, stronger effect = lower value 1.04 | S. cerevisiae deletion strains, locus YOR083W, strain WHI5, stronger effect = lower value 1.05 | S. cerevisiae deletion strains, locus YOR106W, strain vam3, stronger effect = lower value 1.04 | S. cerevisiae deletion strains, locus YOR136W, strain idh2, stronger effect = lower value 1.02 | S. cerevisiae deletion strains, locus YOR144C, strain elg1, stronger effect = lower value 1.01 | S. cerevisiae deletion strains, locus YOR184W, strain ser1, stronger effect = lower value 1.02 | S. cerevisiae deletion strains, locus YOR231W, strain MKK1, stronger effect = lower value 1.01 | S. cerevisiae deletion strains, locus YOR265W, strain rbl2, stronger effect = lower value 1.01 | S. cerevisiae deletion strains, locus YOR270C, strain vph1, stronger effect = lower value 1.07 | S. cerevisiae deletion strains, locus YOR290C, strain snf2, stronger effect = lower value 1.01 | S. cerevisiae deletion strains, locus YOR316C, strain cot1, stronger effect = lower value 1.01 | S. cerevisiae deletion strains, locus YPL051W, strain arl3, stronger effect = lower value 1.04 | S. cerevisiae deletion strains, locus YPL078C, strain atp4, stronger effect = lower value 1.05 | S. cerevisiae deletion strains, locus YPL106C, strain sse1, stronger effect = lower value 1.03 | S. cerevisiae deletion strains, locus YPL240C, strain hsp82, stronger effect = lower value 1.01 | S. cerevisiae deletion strains, locus YPL256C, strain CLN2, stronger effect = lower value 1.02 | S. cerevisiae deletion strains, locus YPR119W, strain clb2, stronger effect = lower value 1 | S. cerevisiae deletion strains, locus YPR141C, strain kar3, stronger effect = lower value 1.01 | S. cerevisiae deletion strains, locus YPR163C, strain tif3, stronger effect = lower value 1.02 | S. cerevisiae deletion strains, locus YPR167C, strain met16, stronger effect = lower value 1.02 | S. cerevisiae deletion strains, strain wtn01, stronger effect = lower value 1.02 | S. cerevisiae strains, strain wild type, stronger effect = lower value 1
